Inhibition data for eight compounds are collected here from PubChem BioAssay AID624167 (Sanford-Burnham Center for Chemical Genomics, 2012).

The test can be described thus: inhibition of PEG-3 promoter-driven reporter – cell-based, HeLa, luciferase, CREF/GAPDH counter-screen panel, dose response (AID 624167). As to conditions: CREF/GAPDH counter-screens; run 1, dose range 1, at 100 µM (top of the series). A general note: A counterscreen serves to expose hits that act by an unwanted route or on another target.
One may read the inhibition as the relative decrease from the control value, in per cent. Take `C=Cc1cc(OC)c2c(c1)c(=O)oc1c2cc(OC)c2c(O)ccc(C3OC(C)C(O)C(C)(O)C3O)c21` (stereo not drawn): the inhibition is -12.4%. Consider `CC(=O)OC1CC[C@]2(C#N)[C@H]3CC[C@]4(C)[C@H](C5C=CC(=O)O5)CCC4(O)C3CCC2(O)C1` (stereo partly drawn), for which the inhibition came to 77.9%. The figure for `COC(COC(N)=O)C1=C(N2CC2)C(=O)C(C)=C(N2CC2)C1=O` (stereo not drawn) is 84.3%; for `CC1=CC2/C=C(\C)CCC(O)C(O)/C=C/C(=O)C23C(=O)NC(CC(C)C)C3C1C` (stereo not drawn) it is 99.8%; for `O=C(CSC1c2ccccc2-c2ccccc21)N/N=C/c1ccccc1O` it is 60.3%. In the case of `CCC(c1nnnn1-c1ccc2c(c1)OCCO2)N1CCC(n2c(=O)[nH]c3ccccc32)CC1` (stereo not drawn) it was 92.4%. The figure for `COc1cc2nc(CN3CC=C(c4ccccc4)CC3)[nH]c(=O)c2cc1OC` is 56.3%; for `CC(=O)OC1(C)CC(C)C(=O)C(C(O)CC2CC(=O)NC(=O)C2)C1` (stereo not drawn) it is 89.5%.
